Screening data (PubChem)
hgDAF12 agonist = H. glycines DAF-12 receptor agonists, primary screen, cell-based, luminescence, HEK293, GAL4 fusion, UAS-luciferase | 370,000 compounds, 1.8% hits | HEK293 GAL4-hgDAF12 UAS-luciferase reporter, agonist luminescence; normalized to butyrate control | activation, % at 6.8 µM;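 active means activation above a cutoff set at the mean of all screened compounds plus 3 SD, cut at about 10% in these data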;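 further: 0% = DMSO wells and 100% = sodium butyrate wells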
DAX1 StAR inh = DAX1 (NR0B1) inhibitors on StAR promoter, primary screen, cell-based, luminescence, SF-1 (NR5A1), full-length DAX-1; HEK293T StAR-luciferase reporter, SF-1/DAX-1 repression relief; 370,000 compounds, 1.1% hits; inhibition, % at 6.8 µM;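 active means inhibition above the mean over all tested compounds plus 3 SD, cut at about 3.6% in these data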;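 further: 0% = DAX-1 cells with DMSO and 100% = cells lacking DAX-1 with DMSO; higher inhibition means more luminescence from relief of DAX-1 repression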
hcDAF12 agonist = H. contortus DAF-12 nuclear receptor activators, primary screen, cell-based, luminescence, HEK293, lit1-tk-luc reporter. HEK293 hcDAF-12 lit1-tk-luc reporter; 0% DMSO, 100% Δ7-dafachronic acid. activation, % at 6.8 µM. 370,000 compounds, 1.4% hits;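 active means activation above the mean of all tested compounds plus 3 SD, cut at about 5.5% in these data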;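 further: 100% = response to 3 µM Δ7-dafachronic acid high control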
ssDAF12 agonist = S. stercoralis DAF-12 nuclear receptor activators, primary screen, cell-based, luminescence, HEK293, GRIP1 co-expression, lit1-tk-luc; Nuclear hormone receptor DAF-12 (Strongyloides stercoralis); HEK293 ssDAF-12/GRIP1 lit1-tk-luc reporter; % of 3 µM dafachronic acid response; activation, % at 6.8 µM; 370,000 compounds, 1% hits; AID 652126, 2013;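 active means activation above the mean over all tested compounds plus 3 SD, cut at about 0.9% in these data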;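 further: 0% = DMSO-only wells and 100% = 3 µM delta7-dafachronic acid wells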
SMARCA2 activ = SMARCA2 (BRM) function activators, primary screen, cell-based, luminescence, high throughput. MG213 cells, MMTV-luciferase reporter, dexamethasone, overnight. activation, % at 9.1 µM. 370,000 compounds, 1% hits; in the data active means activation above about 7.8%;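 further: 0% = vehicle wells and 100% = reference activator wells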
Active calls of the source: *. In the library only some 4.2% were active in any assay of this set; here they are far more common.

SMILES | hgDAF12 agonist | DAX1 StAR inh | hcDAF12 agonist | ssDAF12 agonist | SMARCA2 activ
Cn1c(-c2ncc(F)cc2F)cc2onc(-c3c(F)cccc3Cl)c2c1=O | 10 | 1 | 9.3* | 1.3* | 7
CC1CC(c2ccccc2)=Nc2ccccc2N1 (stereo not drawn) | 8 | 1 | 5.7* | 0 | 2
Cc1ccc(C=C2C(=O)c3ccccc3C2=O)o1 | 5 | 0 | 6.3* | -1 | 0
Nc1ccn([C@@H]2O[C@H](C(=O)N3CCN(Cc4ccccn4)CC3)[C@@H](O)[C@H]2O)c(=O)n1 | -3 | -2 | -2 | -1 | -4
Nc1nc2ccccc2n1C(=O)c1ccc(F)cc1 | 10 | 3.9* | 6 | 0 | 2
CSCCC(NC(=O)COc1cccc2ccccc12)C(=O)O (stereo not drawn) | -3 | -1 | -1 | 1.0* | -2
COc1ccccc1C1N=C(c2ccccc2C)NO1 (stereo not drawn) | 10* | 1 | 2 | 0 | 4
COC(=O)c1ccc2c(C3(c4c[nH]c5ccccc45)CCN(C(=O)OC(C)(C)C)CC3)c[nH]c2c1 | 9 | -2 | 4 | 0 | -7
COc1cccc(NC(=O)Nc2ccc(Cc3ccncc3)cc2)c1 | 9 | 0 | -2 | -1 | -2
COC(=O)C1=C(NC(=O)c2ccc(C)cc2)CCS1 | 4 | 1 | 4 | 1.9* | 3
CCCc1nc2ccc(C)cn2c1Cc1ccsc1 | 5 | 2 | 5.6* | 0 | -2
O=c1[nH]c(=O)n([C@H]2C[C@H](O)[C@@H](CO)O2)cc1F | -8 | -5 | -2 | -1 | -3
O=C(NCCc1ccccc1)OCc1cn(Cc2ccc(C(F)(F)F)cc2)nn1 | -1 | 0 | -4 | -1 | -2
CCOC(=O)CNc1c(-c2ccccc2)nc2ccc(Cl)cn12 | 6 | 2 | -1 | -1 | 6
COC(=O)[C@]12CCCCC=C1N(Cc1ccc(OC)cc1)C(=O)[C@@H]2CC(=O)NCc1ccccc1 | -2 | -1 | -2 | -2 | -3
CC1(C(=O)Nc2cccc(OC(F)(F)F)c2)Cc2c(-c3ccc4c(c3)OCO4)ccnc2O1 (stereo not drawn) | 1 | 1 | -1 | -1 | 0
CCCCn1nnnc1C1(C)CCC(=O)N1CC1CCCCC1 (stereo not drawn) | 0 | -1 | 0 | -1 | -5
COc1ccc(C2CC(c3ccccc3O)=NN2c2ccccc2)cc1 (stereo not drawn) | -2 | 0 | 3 | -1 | -4
CC(Oc1ccccc1)C(=O)N=Nc1c(O)[nH]c2ccc(Br)cc12 (stereo not drawn) | -4 | 0 | 1 | 2.2* | 0
CCn1c(=O)cc(OCC(=O)NCCC(C)C)c2ccccc21 | -2 | 0 | 0 | 0.9* | -1
CS(=O)(=O)c1cnc2c(-c3ccc(F)cc3)cnn2c1N | 5 | 1 | 4 | 0 | 0
COc1cc(O)c(C(C)=O)c(CC(=O)O)c1 | -3 | 0 | -1 | 0.9* | 2
CCOC(=O)C1(C(=O)OCC)COC(=O)C1CN1Cc2cc3ccccc3nc2C1 (stereo not drawn) | 2 | -1 | 4 | 1.0* | 4
CCN(C[C@H]1N[C@@](Cc2ccccc2)(C(=O)OC)[C@H]2C(=O)N(Cc3ccccc3)C(=O)[C@@H]12)C(=O)C1CCCCC1 | 3 | 4.2* | 0 | 0 | -5
C#CCNC(=O)C[C@@H]1C(=O)N(CC=C)C2=CCCCC[C@]21C(=O)OC | -2 | 0 | 1 | -1 | -2
COCC(=O)Nc1ccc(OCc2ccccc2)cc1 | 8 | 1 | 3 | 1 | 2
N#CC1=C(N)Oc2c(O)cc3ccccc3c2C1c1ccsc1 (stereo not drawn) | 0 | 0 | 0 | 6.0* | -2
N#CC1=C(SCC(=O)c2ccccc2)NC2=C(C(=O)CCC2)C1c1ccco1 (stereo not drawn) | 13* | -1 | 2 | -1 | 5
